Measurements reported in PubChem BioAssay (EPA / NIEHS).
Active and inactive are the calls of the source. The calls were made as follows: active = hit-call score of the fitted dose curve at least 0.9, where 1 is the maximum; inactive = score below 0.9.

Test: ATG_TA_CIS: Attagene CIS-FACTORIAL HepG2 Assay for human TA Basal Promoter (AID 2282964)
Details: HepG2 Attagene CIS-factorial TA basal promoter reporter; actives raise or lower the signal
Procedure: ATG_CIS is a cell-based, multiplexed-readout assay that uses HepG2, a human liver cell line, with measurements taken at 24 hours after chemical dosing in a 24-well plate.ATG_TA_CIS is one of 52 assay component(s) measured or calculated from the ATG_CIS assay. It is designed to make measurements of mRNA induction, a form of inducible reporter, as detected with fluorescence intensity signals by Reverse transcription polymerase chain reaction (RT-PCR) and Capillary electrophoresis technology.Data from the assay component ATG_TA_CIS was analyzed into 1 assay endpoint. This assay endpoint, ATG_TA_CIS, was analyzed with bidirectional fitting relative to DMSO as the negative control and baseline of activity. Using a type of inducible reporter, measures of mRNA for gain or loss-of-signal activity can be used to understand the background control at the transcription factor-level as they relate to the gene . Furthermore, this assay endpoint can be referred to as a secondary readout, because this assay has produced multiple assay endpoints where this one serves a background control function. To generalize the intended target to other relatable targets, this assay endpoint is annotated to the background measurement intended target family, where the subfamily is internal marker.
Human liver HepG2 cells are transiently transfected with multiple reporter transcription units (MRTUs) in 6-well plates using FuGene 6 reagent (Roche; 3 ml FuGene/1 mg DNA). The MRTU constructs are regulated by a cis-regulating element (promoter). […] A major difference between the CIS and TRANS system is that in CIS activities of endogenous TFs are measured, whereas the TRANS assay evaluates changes in activities of exogenous, chimeric NR-Gal4 proteins. […] At the end of 24 hour incubation, total RNA was isolated using TriZol reagent (Invitrogen). The isolated RNA is then reverse-transcribed using oligo(dT) primer and Mo-MLV reverse transcriptase (Invitrogen) with DNAse I (Ambion) treatment for 30 min. The one-tenth of the produced cDNA was amplified by PCR using Taq DNA polymerase (Invitrogen) and two reporter sequence-specific primers. The PCR products were fluorescently labeled by primer extension with 6-arboxyfluorescein (6-FAM) 5'-labeled reporter sequence-specific primer (2 min at 95 C, 20 s at 68 C and 10 min at 72 C) and these products were digested with 5U of HpaI (New England Biolabs) for 2h at 37 C. The fragments were purified using Qiaquick PCR columns (Qiagen), analyzed on an ABI 3130xL genetic analyzer (Applied Biosystems) with peak positions identified by using a set of X-rhodamine (ROX)-labeled MapMarker1000 molecular weight standards (BioVentures). The raw capillary electrophoresis data was processed using Attagraph software (Attagene).

Row | SMILES | outcome | AC50
1 | NC(CO)(CO)CO | inactive | 
2 | C=C(C)CCO | inactive | 
3 | O=C(O)c1cc(Cl)cc([N+](=O)[O-])c1Cl | inactive | 
4 | Nc1ccc2cc3ccccc3cc2c1 | inactive | 
5 | C=CCOc1c(Br)cc(Br)cc1Br | inactive | 
6 | CC(=O)OCc1ccco1 | inactive | 
7 | CC(C)(C)C(=O)C=Cc1ccc(Cl)cc1 |  | 78.2 µM (active)
8 | OCCCS | inactive | 
9 | CC(C)C(=O)C(C)C | inactive | 
10 | CC1(C)S[C@@H]2[C@H](NC(=O)COc3ccccc3)C(=O)N2[C@H]1C(=O)O | inactive | 
11 | CC(CC=O)CCCC(C)(C)O (stereo not given) | inactive | 
12 | CC(C)=CC1CC(C)CCO1 (stereo not given) | inactive | 
13 | COc1cc(NC(=O)CC(C)=O)c(OC)cc1Cl | inactive | 
14 | O=S(=O)(O)c1cc(S(=O)(=O)O)c2ccc3c(S(=O)(=O)O)cc(S(=O)(=O)O)c4ccc1c2c43 | inactive | 
15 | Cc1oncc1C(=O)Nc1ccc(C(F)(F)F)cc1 | inactive | 
16 | CC(C)=CCC/C(C)=C\C#N | inactive | 
17 | O=C(/C=C/C=C/c1ccc2c(c1)OCO2)N1CCCCC1 |  | 66.9 µM (active)
18 | CCCC(C)CCC(C)=O (stereo not given) | inactive | 
19 | O=Nc1ccc(O)cc1 | inactive | 
20 | CC(C)=CCCC(C)C=O (stereo not given) | inactive | 

Row | SMILES | outcome | AC50
21 | CC(C)=CCC[C@H](C)CCO | inactive | 
22 | C(=CC=Nc1ccccc1)C=CNc1ccccc1 | inactive | 
23 | Nc1ccc(N)c(Cl)c1 | inactive | 
24 | CC(=O)C=CC1C(C)=CCC(C)C1(C)C (stereo not given) | inactive | 
25 | CC(C)(C)C(=O)CCc1ccc(Cl)cc1 | inactive | 
26 | NC(=O)OCC(COC(N)=O)c1ccccc1 | inactive | 
27 | N=c1ccn2c(n1)O[C@H]1[C@H](O)[C@@H](CO)O[C@H]12 | inactive | 
28 | CCCCCc1ccc(Cl)cc1 | inactive | 
29 | C[Si](C)(CCCN)O[Si](C)(C)CCCN | inactive | 
30 | CC/C=C\C/C=C\C/C=C\CCCCCCCC(=O)O | inactive | 
31 | CC1=NN(c2cc(S(=O)(=O)O)ccc2Cl)C(=O)C1N=Nc1ccccc1 (stereo not given) | inactive | 
32 | O=c1c2ccccc2oc2ccccc12 | inactive | 
33 | COC(=O)/C=C/C(C)=C\C=C\C(C)=C\C=C\C=C(C)\C=C\C=C(C)\C=C\C(=O)O | inactive | 
34 | Cc1cccc(N)n1 | inactive | 
35 | CCC(C)C=O (stereo not given) | inactive | 
36 | C=C(C)C(=O)OCCOc1ccccc1 | inactive | 
37 | CC(C)(C)c1ccc(-c2ccc(C(C)(C)C)cc2)cc1 | inactive | 
38 | Cc1cccc(OCCOc2cccc(C)c2)c1 | inactive | 
39 | COC(=O)c1cc(Cl)ccc1[N+](=O)[O-] | inactive | 
40 | C=C[Si](C)(C)O[Si](C)(C)C=C | inactive | 
